# Laboratory results from PubChem BioAssay (NCI).
# This is part of a sample that, as a whole, favours compounds with a hit. Of some 83,000 tested, about 20% had one in any assay.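 In brief: 96-well plates, 48 h treatment, single concentration, percent growth endpoint.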 Unmarked numbers belong to inactive results. Calls of active or inactive are those of the source. How the source made its calls: active means growth percent below 10; inactive means the rest.
# Test system: HOP-62 NSCLC
# Test: NCI-60 one-dose screen, 48 h (100 = growth as untreated, 0 = no growth, -100 = all killed)
# Conditions: 10 µM unless noted
row,Compound,growth
1,C=CC(=O)Nc1cccc(Nc2nc(SC)nc(-c3cccc([N+](=O)[O-])c3)c2C#N)c1,53.4%
2,N#C/C(=C\c1ccc(-c2cc(C(F)(F)F)ccc2Cl)o1)c1nc(-c2ccco2)cs1,96.1%
3,COCCNc1ccc2c3c(cccc13)C(=O)N(CCN(C)C)C2=O,50.9%
4,C=CC(=O)Nc1cccc(-c2nc(SC)nc(NCc3ccccc3)c2C#N)c1,73.9%
5,COC(=O)c1cccc(NC(=O)c2ccc(-c3cccc(N)c3)o2)c1,104%
6,N#Cc1c(-c2ccc(Cl)cc2)nc(N=Nc2c(O)[nH]c3ccc(Cl)cc23)nc1N1CCOCC1,96.3%
7,N#CN1CCC[C@H]1C(=O)N1CCc2c(-c3[nH]nc4ncccc34)cccc21,-10.1% (active)

# Test system: NCI-H460 lung
# Test: as above
# Conditions: 10 µM unless noted
row,Compound,growth
1,Nc1ccc(S(=O)(=O)O)c2ccc(N=Nc3ccc(N=Nc4ccc(S(=O)(=O)O)cc4)c4ccccc34)c(O)c12,101%
2,CSc1ccc(-c2n[nH]nc2-c2cc3ccccc3s2)cc1,21%
3,COc1ccc(C(=O)COc2ccc(/C=C3\COc4ccc(OC)cc4C3=O)cc2)cc1,104%
4,COc1cc(C=Nc2oc(-c3ccccc3)c(-c3ccccc3)c2C#N)cc(CN2CCCCC2)c1O,101%
5,O=C1CC[C@H](c2ccc(O)c3c2C(=O)[C@@H]2O[C@@H]2C3=O)c2cccc(O)c21,97.1%
6,C#CC(F)(F)[C@]1(O)CC[C@H]2[C@@H]3CCC4=CC(=O)CCC4=C3[C@@H](c3ccc(C(C)=O)cc3)C[C@@]21C,97.4%
7,O=C(Cc1ccccc1Nc1c(Cl)cccc1Cl)NN1C(=O)/C(=C/c2ccc(Br)cc2)SC1=S,104%
8,Cc1nn(-c2cc(=O)[nH]c3ccccc23)c(N)c1C#N,104%
9,CCn1c(Cc2ccccc2Nc2c(Cl)cccc2Cl)nnc1SCC(=O)NN1C(=O)/C(=C/c2cc(OC)c(O)c(OC)c2)SC1=S,22.1%
10,Cc1cc(C)nc(SC2=C(Nc3cc(Cl)ccc3O)C(=O)N(Cc3ccccc3)C2=O)n1,97.4% [30 µM]
11,CCN(CC)c1ccc(/C=N\NC(=O)/C=C/C=C/c2ccc3c(c2)OCO3)c(O)c1,19.8%
12,N#Cc1cnn(-c2nc3c(Cl)cccc3s2)c1N,73.4%
13,COc1ccc(S(=O)(=O)N2CC3(COC3)C2)cc1NC(=O)c1[nH]c(C)c2c1CCCCC2=O,71.2%
14,Cn1cc(C(=O)c2nc(-c3c[nH]c4ccc(F)cc34)no2)c2cc(F)ccc21,96.4%
15,O=C1C=C(OCC=C(Cl)Cl)C(=O)c2ccccc21,99.9%
16,Cc1cc(C)nc(SC2=C(Nc3cccc(Cl)c3)C(=O)N(Cc3ccccc3)C2=O)n1,62.5% [30 µM]
17,O=c1cc(CSc2nnc(-c3ccc(F)cc3)o2)c2ccc3ccccc3c2o1,101%
18,CCCn1c(=O)[nH]c(N)c([C@H]2c3ccccc3Oc3[nH]c(=O)n(CCC)c(=O)c32)c1=O,111%
19,O=C(CCN1C(=O)/C(=C/c2ccc(Cl)cc2)SC1=S)NCCCN1CCOCC1,102%
20,Cc1nc2ccccc2n1C(=O)C[C@@H]1NC(=S)NC1=O,104%
21,O=C(N=Nc1c(O)[nH]c2ccc(Br)cc12)c1cc(-c2ccccc2)on1,101%
22,C=C(C)C(=O)Nc1ccc(NC(C)C)cc1,139%
23,CC(O)CN1CC(O)=C(c2nc3ccccc3s2)C1=N (stereo unspecified),113%
24,O=c1c2c3c(sc2nc(N/N=C/c2cn(-c4ccccc4)nc2-c2ccc(Cl)cc2)n1Cc1ccccc1)CCCC3,97.7%
25,COc1cccc(-c2nn(C(C)(C)C)cc2-c2ccnc(NCCCNS(=O)(=O)c3ccc(C)cc3)c2)c1,103%
26,CSc1nc(Nc2cccc(NC(=O)CCl)c2)c(C#N)c(-c2cccc([N+](=O)[O-])c2)n1,86.8%
27,CSc1nc(Nc2cccc(NC(=O)/C(C#N)=C/c3c(Cl)cccc3Cl)c2)c(C#N)c(-c2cccc([N+](=O)[O-])c2)n1,71.7%
28,COc1ccc(-c2nc3ccc(-c4nc5ccc(N6CCN(c7ccccc7)CC6)cc5[nH]4)cc3[nH]2)cc1OC,-6.7% (active)
29,COc1ccc(CCNc2nc3c(c(=O)n(Cc4ccc(Br)cc4)c(=O)n3C)n2C)cc1OC,96.9%
